The source of these data is PubChem BioAssay AID1903 (Southern Research Specialized Biocontainment Screening …, 2009).

Among all 310,000 compounds or so, about 1,200 (0.39%) were called active. Not all results are given here. Entries with a potency or affinity are not part of this list. Unmarked numbers belong to inactive results. How the calls were made is not given here.

As usually defined, the inhibition is the change of the read-out against control, counted positive when it falls.

Sequence of Large T antigen (Simian virus 40) (P03070 whole entry, looked up): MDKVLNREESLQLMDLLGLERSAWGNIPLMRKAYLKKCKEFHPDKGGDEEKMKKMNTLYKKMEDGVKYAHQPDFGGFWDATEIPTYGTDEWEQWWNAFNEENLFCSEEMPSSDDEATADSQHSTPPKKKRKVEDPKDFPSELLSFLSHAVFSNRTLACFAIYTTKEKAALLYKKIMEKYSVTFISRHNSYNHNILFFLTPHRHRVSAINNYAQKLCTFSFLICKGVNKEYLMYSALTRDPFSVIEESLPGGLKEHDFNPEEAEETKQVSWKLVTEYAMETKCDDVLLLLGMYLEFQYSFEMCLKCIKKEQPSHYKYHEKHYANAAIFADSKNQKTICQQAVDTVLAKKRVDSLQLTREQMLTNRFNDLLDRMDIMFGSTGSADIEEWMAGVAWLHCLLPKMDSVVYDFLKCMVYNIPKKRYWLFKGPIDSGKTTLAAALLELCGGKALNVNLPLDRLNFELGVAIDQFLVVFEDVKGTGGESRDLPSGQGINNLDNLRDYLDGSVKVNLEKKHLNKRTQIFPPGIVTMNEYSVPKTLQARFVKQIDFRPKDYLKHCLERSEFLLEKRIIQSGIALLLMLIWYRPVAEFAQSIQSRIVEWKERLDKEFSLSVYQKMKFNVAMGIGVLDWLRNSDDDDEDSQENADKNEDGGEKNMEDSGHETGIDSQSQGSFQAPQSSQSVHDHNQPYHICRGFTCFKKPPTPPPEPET

The assay concerns the target Large T antigen (Simian virus 40) (UniProt P03070). Description: SV40 large T antigen inhibitors, biochemical (AID 1903). Particulars: SV40 large T antigen ATPase/helicase inhibition assay; at 20 µM; hits give high values.
With `CCNc1c(NC(=O)C2CCC(C)CC2)c(=O)oc2ccccc12` (stereo not given), the inhibition is 7.89%.

As to `N#CCn1nnc(-c2ccc3c(c2)OCO3)n1`, the inhibition is 5.17%.

Turning to `COc1cc2nc(C3CCC3)nc(N3CCN(c4ccccn4)CC3)c2cc1OC`, the inhibition is 3.99%.

As for `O=C(N/N=C/c1ccc(N2CCOCC2)s1)c1ccccc1Cl`, the inhibition is 19.1%.

For `CC(C)(C)OC(=O)N/N=C\c1ccc([N+](=O)[O-])s1`, the inhibition is 9.37%.

Consider `Clc1cccc(N/N=C/c2ccc(N3CCOCC3)s2)c1`, for which the inhibition is 0.11%.

Regarding `O=C(N/N=C/c1ccc(N2CCOCC2)s1)c1ccccc1Br`, the inhibition was 28.7%.

In the case of `Cc1cc(-c2cc(-c3ccc(Cl)cc3)on2)nc(NCC2CC2)n1`, the inhibition is 19.1%.

Consider `COC(C/C=C/[C@@H](O)[C@H](C)OCc1ccccc1)OC`, for which the inhibition is 7.24%.

`COc1cc2[nH]c(=O)n(CCCCCC(=O)NCCCN3CCOCC3)c(=O)c2cc1OC`: the inhibition was 9.95%.

With `Nc1c(N)c2ccccc2oc1=O`, the inhibition is 3.21%.

On to `O=C1CCC(C(=O)NCCN2C(=O)S/C(=C\c3cccnc3)C2=O)=NN1`, for which the inhibition is 9.31%.

Consider `COc1cc(/C=C2/NC(=O)N(CC(=O)Nc3cccc(C)c3)C2=O)ccc1OCC(N)=O`, for which the inhibition was 6.55%.

Consider `CCOC(=O)c1[nH]c2ccccc2c1NC(=S)Nc1ccccc1C`, for which the inhibition was 35.3%.

Turning to `CCOC(=O)c1[nH]c2ccccc2c1N=CN(CC)CC`, the inhibition is 13.2%.

As for `CCCn1c(SCc2nc(N)nc(N3CCCCC3)n2)nc2c1c(=O)n(C)c(=O)n2C`, the inhibition is 27.3%.

On to `CC1=NOC(=O)/C1=C\c1ccc(-c2ccc(Br)cc2)o1`, for which the inhibition is 11.9%.

Consider `CC1=NOC(=O)/C1=C/c1ccc(-c2ccc(Cl)cc2)o1`, for which the inhibition is 29.9%.

In the case of `CC1=NOC(=O)/C1=C\c1ccc(-c2ccc(Br)cc2C(=O)O)o1`, the inhibition is 37.7%.

Turning to `CC1=NOC(=O)/C1=C\c1ccc(-c2cccc(Cl)c2)o1`, the inhibition is 2.49%.

In the case of `O=C(O)c1cc(-c2ccc(/C=C3\NC(=O)N(c4ccccc4)C3=O)o2)ccc1Cl`, the inhibition was 22.8%.

As for `CC(C)N1C(=O)S/C(=C\c2ccc(-c3ccc(Cl)c(C(=O)O)c3)o2)C1=O`, the inhibition was 31%.

In the case of `Cc1ccc(NCC(=O)Nc2cccc(F)c2)cc1S(=O)(=O)N1CCCCCC1`, the inhibition was 30.7%.

As for `O=C(Cc1cccs1)Nc1nnc(SCc2ccc(C(F)(F)F)cc2)s1`, the inhibition was 21%.

On to `O=C(c1cnn2c(C(F)(F)F)cc(-c3ccccc3)nc12)N1CCOCC1`, for which the inhibition is 2.03%.

Turning to `CN(/N=C/Cc1nnnn1-c1ccc(Cl)cc1)c1ccccc1`, the inhibition is 12.9%.

As for `Fc1ccc2c(c1)C(c1ccncc1)=NNC(c1ccc(Cl)cc1)=N2`, the inhibition is -2.03%.

Regarding `CCOc1ccc(S(=O)(=O)NCCC(=O)NC2CCCCC2)cc1`, the inhibition is 6.66%.

On to `CCC(C)CCN1C(N(C)C)=NC[C@@H]1CC(C)C` (stereo not given in full), for which the inhibition was -8.26%.

Take `COc1cc(OC)c(NS(=O)(=O)c2ccc(Cl)c(C(=O)OC(C)C(=O)N3CCCC3)c2)cc1Cl` (stereo not given): the inhibition is 0.34%.

As for `NS(=O)(=O)c1ccc(N/N=C/c2ccccn2)c([N+](=O)[O-])c1`, the inhibition is 9%.

In the case of `NS(=O)(=O)c1ccc(N/N=C/c2ccc(O)cc2O)c([N+](=O)[O-])c1`, the inhibition was 14.4%.

For the compound `O=C(CCC1COc2ccccc2O1)NCc1ccco1` (stereo not given), the inhibition was 9.35%.

Regarding `Cc1cc(=O)c2c(O)c(O)ccc2o1`, the inhibition is 27.4%.

On to `CC(=O)c1cc2cc(O)ccc2o1`, for which the inhibition is 3.38%.

As for `O=C(CCNC(=O)C1CCN(S(=O)(=O)c2ccccc2)CC1)NCc1ccncc1`, the inhibition is 18.3%.

Take `CCCCCCn1c(N(CC)CC)nc2c1c(=O)[nH]c(=O)n2C`: the inhibition was 19.9%.

With `O=C(O)c1ccc(/C=N/Nc2ccc(C(F)(F)F)cn2)cc1`, the inhibition was 4.16%.

Regarding `Oc1c(Br)cc(/C=N/Nc2ccc(Cl)nn2)cc1Br`, the inhibition was 31.9%.

On to `Oc1ccc(/C=N/Nc2ccc(C(F)(F)F)cn2)cc1`, for which the inhibition is 35.9%.

Regarding `Oc1cccc(/C=N/Nc2ccc(Cl)nn2)c1`, the inhibition was 1.08%.

With `CCOC(=O)C1CCCN(c2c(N3CCC(N4CCCCC4)CC3)c(=O)c2=O)C1` (stereo not given), the inhibition is 0.55%.

Take `CN1CCN(S(=O)(=O)c2cccc(C(=O)Nc3ccccc3N3CCOCC3)c2)CC1`: the inhibition is 8.67%.

`CCC(C)NC(=O)CN(c1ccc(Cl)c(Cl)c1)S(C)(=O)=O` (stereo not given): the inhibition was 2.27%.

As to `COc1cccc(OC)c1C(=O)NNS(=O)(=O)c1ccc2ccccc2c1`, the inhibition was 4.3%.

Take `O=[N+]([O-])c1ccc(CSc2nc3ccccc3o2)cc1`: the inhibition was 1.36%.

Consider `O=[N+]([O-])c1ccc(Cl)cc1Sc1nc2ccccc2o1`, for which the inhibition is 3.7%.

Take `Cc1nc(CCNC(=O)CC2C(=O)NCCN2CC(C)(C)C)nc2c1CCC2` (stereo not given): the inhibition is 17.9%.

Turning to `CC(=O)N1CCN(S(=O)(=O)c2cccc(C(=O)Nc3ccc(C)cn3)c2)CC1`, the inhibition was 10.6%.

As to `Cc1c(O)ccc2c(CN3CCN(Cc4ccccc4)CC3)cc(=O)oc12`, the inhibition was 20.2%.

Consider `O=c1cc(CN2CCOCC2)c2ccc(O)c(O)c2o1`, for which the inhibition is 31.2%.

With `COc1ccc(OC)c(C(=O)c2coc3ccc(O)c(CN(C)C)c23)c1`, the inhibition was 7.95%.

For `CCCc1cc(N2CCN(C(=O)c3ccco3)CC2)n2c(nc3ccccc32)c1C#N`, the inhibition was 14.7%.

As to `Cc1ccc(S(=O)(=O)Nc2ccc(N3CCN(C)CC3)nc2)cc1`, the inhibition is 15.7%.

For `COc1ccc2c(OC)c3ccoc3nc2c1OC`, the inhibition was 6.26%.

Consider `COc1cc2nc3occc3c(OC)c2cc1OC`, for which the inhibition is 19.9%.

Take `CCn1nc(C)c(CN2CCCCC2C(=O)Nc2ccc(Oc3cccnc3)cc2)c1C` (stereo not given): the inhibition is 13.5%.

Regarding `CC(Oc1ccc2ccc(=O)oc2c1)C(=O)N1CCOCC1` (stereo not given), the inhibition was 29.2%.

In the case of `O=Nc1c(O)[nH]c2ccc(F)cc12`, the inhibition is 3.33%.

In the case of `Cc1ccc2[nH]c(O)c(N=O)c2c1`, the inhibition was 1.83%.

`Cn1c(=O)c2sccc2n2c(CCCC(=O)N3CCCCC3)nnc12`: the inhibition was 7.77%.

Consider `CN1C(=O)N(C)c2ccc(C=O)c3cccc1c23`, for which the inhibition is 1.16%.

On to `CN1c2cccc3cccc(c23)N(C)C1(C)C`, for which the inhibition was 23%.

In the case of `Cc1ccc(C(=O)Nc2ccc(N3CCOCC3)nc2)cc1`, the inhibition is 1.46%.

As for `COc1ccc(NC(=O)c2ccc(N3CCOCC3)nc2)cc1`, the inhibition was 6.11%.

For `CC(=O)Nc1ccc(NC(=O)CN2CCN(c3ccccn3)CC2)cc1`, the inhibition was 0.46%.

With `COc1ccc(NC(=O)CCN2CCN(S(=O)(=O)c3ccc(C(C)C)cc3)CC2)cc1`, the inhibition is 14.9%.

As to `O=C(CCN1CCN(c2ccccn2)CC1)Nc1ccc(F)cc1`, the inhibition was 2.77%.

Take `COc1ccc(NC(=O)CCN2CCN(S(=O)(=O)c3ccc(OC)cc3)CC2)cc1`: the inhibition was 6.07%.

With `CCN(CC)CCn1c2c(c(SCC(=O)Nc3ccc4c(c3)OCO4)nc1=O)CCC2`, the inhibition was 8.82%.

Turning to `O=C(O)C1=C[C@H](c2ccc3c(c2)OCO3)C[C@H](OCc2ccc(CO)cc2)O1`, the inhibition is 9.17%.

In the case of `COc1ccccc1-c1cc(C(F)(F)F)nc(S(=O)(=O)CCCC(=O)NCc2ccc(F)cc2)n1`, the inhibition was 23.6%.

`CCOc1ccc(C(=O)CCc2nc3ccccc3s2)cc1`: the inhibition was 17.3%.

For the compound `CCOC(=O)/C(C#N)=C/c1c(N2CCN(c3ccccc3)CC2)nc2c(C)cccn2c1=O`, the inhibition was 2.5%.

On to `COc1cc(Cl)c(C)cc1Nc1ncccn1`, for which the inhibition was 5.51%.

`CCCCCNC(=O)Cn1c(=O)c2c(ncn2CC(C)C)n(Cc2ccccc2)c1=O`: the inhibition was 9.03%.

With `O=C(CSc1nnc(NC(=O)c2c(F)cccc2F)s1)NCc1ccccc1`, the inhibition is 9.61%.

As to `COCCn1c(=O)[nH]c2cc(C(=O)NCCN3CCN(c4ccccc4)CC3)ccc2c1=O`, the inhibition is 0.98%.

`O=S(=O)(NC1=NCCCCC1)c1ccc2ccccc2c1`: the inhibition was 7.96%.

For the compound `CCc1ccc(C(=O)OCC(=O)Nc2cccc(S(=O)(=O)NC3=NCCCCC3)c2)cc1`, the inhibition is 23%.

`Nc1nc2cc(S(=O)(=O)NC3=NCCCCC3)ccc2s1`: the inhibition was 37.1%.

For the compound `O=S(=O)(Nc1nc2c(s1)CCCC2)c1ccc2ccccc2c1`, the inhibition was 21.8%.

For `CC1CC(=O)C2=C(C1)Nc1ccccc1N(C(=O)COc1ccccc1)C2c1ccco1` (stereo not given), the inhibition is 5.78%.

Turning to `CCN(CC)Cc1c(O)ccc2c(=O)c(Oc3ccccc3OC)c(C)oc12`, the inhibition was 13.5%.

In the case of `Cc1c(-c2ccc(F)cc2)[n+](=O)c(-c2ccc(F)cc2)c(C)n1[O-]`, the inhibition was 17.5%.

With `CC(C)(C)c1ccc(C(=O)NNC(=S)NCc2ccco2)cc1`, the inhibition is 12.7%.

In the case of `Cc1ccccc1Nc1c(-c2cccnc2)nc2ccccn12`, the inhibition was 11.7%.

Consider `Cc1ccc2nc(-c3ccncc3)c(NC3CCCC3)n2c1`, for which the inhibition is 11.4%.

With `Cc1ccc2nc(-c3ccccn3)c(Nc3ccccc3C)n2c1`, the inhibition is 16.6%.

Consider `c1ccc(-c2nc3ccccn3c2NC2CCCC2)nc1`, for which the inhibition was 35%.

On to `CCCCCCC(=O)Oc1cccc(N2C(=O)C3CCCCC3C2=O)c1` (stereo not given), for which the inhibition was 4.91%.

With `CCOC(=O)N1CCN(S(=O)(=O)c2ccc(OCC(=O)OC)c(Cl)c2)CC1`, the inhibition was -13.8%.

For the compound `N#C/C(=C\c1ccc2c(c1)OCO2)C(=O)NCc1ccco1`, the inhibition was 6.96%.

As to `CC(c1ccccc1)N1CCC(CNC(=S)Nc2cccc(Cl)c2)C1` (stereo not given), the inhibition was 16.7%.

In the case of `CC1OC(OC2C(Oc3c(-c4ccc(O)cc4)oc4cc(O)cc(O)c4c3=O)OC(COC3O[C@@H](C)[C@H](O)[C@@H](O)C3O)C(O)C2O)C(O)C(O)C1O` (stereo not given in full), the inhibition was 3.2%.

With `C[C@@H]1O[C@@H](OC[C@H]2O[C@@H](Oc3c(-c4ccc(O)c(O)c4)oc4cc(O)cc(O)c4c3=O)[C@H](O)[C@@H](O)[C@@H]2O)[C@H](O)[C@H](O)[C@H]1O`, the inhibition was 5.24%.

In the case of `O=c1c(OC2OC(CO)C(O)C(O)C2OC2OC(CO)C(O)C(O)C2OC2OC(CO)C(O)C(O)C2O)c(-c2ccc(O)c(O)c2)oc2cc(O)cc(O)c12` (stereo not given), the inhibition is 7.41%.

On to `O=c1c(O[C@@H]2O[C@H](CO)[C@@H](O)[C@H](O)[C@H]2O)c(-c2ccc(O)c(O)c2)oc2cc(O)cc(O)c12`, for which the inhibition was 2.85%.

In the case of `C[C@@H]1O[C@@H](OC[C@H]2O[C@@H](Oc3c(-c4ccc(O)cc4)oc4cc(O)cc(O)c4c3=O)[C@H](O)[C@@H](O)[C@@H]2O)[C@H](O)[C@H](O)[C@H]1O`, the inhibition was 10%.

As to `O=c1c(O[C@@H]2O[C@H](CO)[C@H](O)[C@H](O)[C@H]2O)c(-c2ccc(O)c(O)c2)oc2cc(O)cc(O)c12`, the inhibition was -2.68%.
